The panel holds about 83,000 compounds, 20% with a hit somewhere; the sample as a whole holds those more often.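 Cell lines were cultured in 96-well plates, exposed to a single compound concentration, and assessed for percent growth 48 hours later.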 Unmarked numbers belong to inactive results. Active and inactive are the calls of the source. How the source made its calls: active means growth percent below 10; inactive means the rest.

The values below come from PubChem BioAssay (NCI).

Holding throughout (test): NCI-60 one-dose screen, 48 h (100 = growth as untreated, 0 = no growth, -100 = all killed)
Conditions in all cases: 10 µM unless noted

In assay [1] the test system is SK-MEL-2 melanoma.
For assay [2], the system named is EKVX NSCLC.
For assay [3], the system named is SN12C renal.
Assay [4] has as its system UO-31 renal.
The test system of assay [5] is TK-10 renal.
For assay [6], the system named is ACHN renal.
Assay [7] concerns CAKI-1 renal.
The test system of assay [8] is A498 renal.
The test system of assay [9] is CCRF-CEM leukemia.
For assay [10], the system named is MOLT-4 leukemia.
In assay [11] the test system is SR leukemia.
For assay [12], the system named is RPMI-8226 leukemia.
Assay [13] deals with OVCAR-8 ovarian.
In assay [14] the test system is OVCAR-5 ovarian.
For assay [15], the system named is SK-OV-3 ovarian.
Assay [16] deals with IGROV1 ovarian.
Assay [17] deals with OVCAR-3 ovarian.
Assay [18] concerns HS 578T breast.
Assay [19] concerns NCI/ADR-RES ovarian.
Assay [20] relates to OVCAR-4 ovarian.

On to `Cn1cc(-c2cc(N)n3nc(-c4c[nH]c5ccccc45)cc3n2)c2cc(Br)ccc21`, for which the growth in assay [1] is -65.4% (active); in [2] it was -86.5% (active); in [3] it was -78.8% (active); in assay [4], -82.3% (active); in assay [5], -94.6% (active); in assay [6], -87.7% (active). Moreover, the growth in assay [7] was -87.3% (active); in [8], -92.5% (active); in [9], -22.9% (active); in [10] it was 7.68% (active); in [11], 13.6%; in [12] it was -9.12% (active). For the same molecule, the growth in assay [13] was -63.7% (active); in assay [14] it was -57.1% (active); in assay [15], -60% (active); in assay [16], -70.6% (active); in assay [17] it was -48% (active); in assay [18], -29.9% (active). For the same molecule, the growth in assay [19] was -18.4% (active).
For `COc1ccccc1/C=C/c1cccc(NC(=S)NCCCCN(C)C)c1`, the growth in assay [1] was -81.4% (active); in [2], -91.7% (active); in [3], -96.6% (active); in [4] it was -84.9% (active); in [5] it was -82.7% (active); in assay [6] it was -100% (active). Also, the growth was -87.8% (active) in assay [7]; -65.9% (active) in assay [8]; -38.8% (active) in assay [9]; -32.9% (active) in [10]; -30.5% (active) in assay [11]; -6.58% (active) in assay [12]. Also, the growth is -58.5% (active) in assay [13]; -92.3% (active) in assay [14]; -72.9% (active) in assay [15]; -82.4% (active) in [16]; -48.8% (active) in [17]; -24.2% (active) in assay [18]. Also, in assay [19], the growth is -62.6% (active).
For `N/C(=N\c1nc2ccc([N+](=O)[O-])cc2s1)NC(=O)Nc1ccccc1Cl`, the growth in [1] is 88.1%; in assay [2] it was 58.4%; in assay [3], 25.5%; in [4], -32.1% (active); in assay [5], 17.8%; in assay [6], -41.4% (active). Besides, the growth in assay [7] was 43.1%; in [8], -5.78% (active); in assay [9], 74.9%; in assay [10], 83.5%; in [11], 23.6%; in [12] it was 60.7%. Further, the growth was 6.87% (active) in [13]; 38.2% in assay [14]; 24.2% in assay [15]; 55.8% in [16]; -52.8% (active) in [17]; 59.7% in assay [18]. The growth in [19] was 37.6%.
Take `Cc1ccc(S(=O)(=O)Nc2ccc(-c3ccc4c(c3)NC(=O)/C4=C\c3ccc[nH]3)cc2)cc1`: the growth is 105% in assay [1]; 35.7% in assay [2]; 85.8% in assay [3]; 93.9% in [4]; 98.4% in assay [5]; 93.5% in assay [6]. The growth was 87.3% in [7]; 112% in assay [8]; 62.3% in assay [9]; 68.1% in assay [10]; -3.97% (active) in assay [11]; 63.6% in assay [12]. The growth in assay [13] is 86.7%; in assay [14], 90.8%; in [15], 108%; in assay [16], 93.5%; in [17], 125%; in [18] it was 92.2%. The growth in assay [19] is 89%.
With `O=Cc1cncc(-c2ccc3ncnc(N4CCc5cc(F)c(Cl)cc54)c3c2)c1`, the growth in [1] is 24.5%; in assay [2], 0.858% (active); in assay [3], 23.2%; in assay [4] it was 10.7%; in assay [5], 4.74% (active); in assay [6], 11.5%. For the same molecule, the growth in assay [7] was 12.5%; in assay [8] it was -30.4% (active); in assay [9], 16.6%; in assay [10], -30.6% (active); in assay [11] it was -4.69% (active); in assay [12], 15.4%. In addition, the growth in [14] is 27.6%; in assay [20], 43.4%; in assay [15], 4.6% (active); in assay [16], -41.2% (active); in assay [18] it was -17.9% (active); in assay [19] it was 34.8%.
`N#Cc1c(-c2ccc(F)cc2)nc(SCc2ccccc2)nc1N1CCNCC1`: the growth in assay [1] is -82.9% (active); in assay [2], -98.3% (active); in assay [3] it was -93.5% (active); in [4], -82.7% (active); in assay [5], -88.3% (active); in [6], -99% (active). Besides, the growth is -95.3% (active) in assay [7]; -13.8% (active) in assay [8]; -3.47% (active) in assay [9]; -0.64% (active) in [10]; -10.3% (active) in assay [11]; -58% (active) in assay [12]. In addition, the growth in [14] is -96.3% (active); in assay [20] it was -75% (active); in assay [15] it was -67.9% (active); in assay [16] it was -95.6% (active); in assay [17], -61.3% (active); in assay [18], -45.6% (active). Moreover, the growth in assay [19] was -51.1% (active).
Regarding `COc1ccc(/C=C/C(=O)c2ccc(S(=O)(=O)NCCNc3nc(N(C)C)nc(N4CCOCC4)n3)cc2)cc1`, the growth is 94.9% in assay [1]; 81.1% in assay [2]; 91.6% in [3]; 74.5% in assay [4]; 114% in assay [5]; 104% in [6]. Besides, the growth is 73.2% in assay [7]; 89.2% in assay [8]; 80% in assay [9]; 34.7% in assay [10]; 13.8% in assay [11]; 14% in assay [12]. Further, the growth is 98.5% in assay [13]; 95.4% in assay [14]; 94.1% in assay [20]; 101% in assay [15]; 100% in [17]; 104% in assay [18]. The growth in assay [19] was 89.7%.
Take `Nc1nn2c(-c3cc4ccccc4oc3=O)ccnc2c1N=Nc1ccccc1`: the growth is 97.4% in [1]; 66.9% in assay [2]; 48.6% in assay [3]; 63.2% in assay [4]; 103% in [5]; 54.9% in assay [6]. For the same molecule, the growth in assay [7] was 81.8%; in assay [8], 111%; in [9], 101%; in [10], 113%; in assay [11] it was 59.1%; in assay [12], 105%. Besides, the growth in assay [14] was 82.3%; in assay [20] it was 96.6%; in assay [15], 60.1%; in assay [16], 47.5%; in [17], 82.7%; in [18], 75.8%.
